Bioassay records: PubChem, National Center for Advancing Translational Sciences (NCATS)
TRHR ag: agonists of human TRH receptor | TRHR cells, calcium flux fluo-8, FDSS agonist mode | activation, % at 2 µM | hit rate 0.18% among 360,000 | AID 493084
Target sequence (P34981 whole entry, looked up): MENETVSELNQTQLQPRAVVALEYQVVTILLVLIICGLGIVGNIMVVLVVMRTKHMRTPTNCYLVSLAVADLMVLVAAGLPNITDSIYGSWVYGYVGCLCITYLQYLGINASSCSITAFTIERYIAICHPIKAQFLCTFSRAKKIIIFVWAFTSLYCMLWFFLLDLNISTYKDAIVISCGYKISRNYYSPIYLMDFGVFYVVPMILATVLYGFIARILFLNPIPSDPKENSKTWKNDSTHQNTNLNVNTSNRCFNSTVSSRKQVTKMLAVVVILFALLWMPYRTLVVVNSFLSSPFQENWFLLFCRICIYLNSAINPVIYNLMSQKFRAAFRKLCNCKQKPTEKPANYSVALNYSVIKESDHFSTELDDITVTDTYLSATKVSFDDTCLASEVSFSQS
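TRHR-expressing cells loaded with fluo-8 calcium dye; 23 nL library compound pin-transferred, kinetic FDSS fluorescence (Ex 480/Em 530) recorded about 180 s for agonist-induced calcium release, before a 10 nM TRH EC20 addition for potentiator mode.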
D1 potentiator: enhances dopamine response at the human D1 receptor | P21728 | AID 504651 | HEK293 TREx D1 cells, calcium flux, dopamine EC20 potentiation | potentiation, % at 10 µM | hit rate 0.036% among 360,000; in the data active = potentiation above about 30%
D1 agonist: activates the human D1 dopamine receptor; P21728; HEK293 T-REx D1 cells, calcium flux, agonist mode; activation, % at 2 µM; hit rate 1% among 360,000; AID 504660
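Tetracycline-induced HEK293 TREx D1 cells, force-coupled to calcium signalling, were dye-loaded with a no-wash calcium kit. Compound was pin-added after a 10 s baseline. Fluorescence was read kinetically at 1 cycle/s for 180 s, with calcium rises flagged as agonism.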
LDHA inh: LDHA (human) enzyme inhibition; P00338; purified LDHA, NADH/diaphorase-resazurin fluorescence; stronger effect = lower value; activity change, % (values are at about 110 or 230 µM); hit rate 0.15% among 480,000; AID 1347041; in the data active = activity change below about -30%
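LDH5 2 nM; NADH 0.06 mM, pyruvate 0.2 mM; 200 mM Tris pH 7.4, EDTA, Tween-20; 5 min RT. Detection: diaphorase 0.133 mg/mL + resazurin 37 µM, fluorescence ex540/em590 at 0 and 20 min; normalized to enzyme-free and DMSO wells.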
D1 antagonist: human D1 dopamine receptor antagonism | P21728 | HEK293 TREx D1 cells, calcium flux, dopamine EC80; stronger effect = lower value | activity change, negative = inhibition, % at 10 µM | hit rate 3.2% among 360,000 | AID 504652; in the data active = activity change below about -30%
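Inducible Hek293 Trex D1 cells (tetracycline, overnight, 30 C). Calcium dye 30–90 min RT. Antagonist mode: EC80 dopamine added after 180 s compound read.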
TRHR enhancer: allosteric enhancers of human TRH receptor; P34981; TRHR cells, fluo-8 calcium fluorescence, EC20 TRH enhancement; enhancement, % at 2 µM; hit rate 0.66% among 360,000; in the data active = enhancement above about 30%
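TRHR-expressing cells loaded with fluo-8 calcium dye were read kinetically (ex 480/em 530) during compound addition, then stimulated with an EC20 of TRH (10 nM final). Enhancement of the Gq-mediated intracellular calcium response was scored.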
Hits are given with their value; - = inactive; . = no result shown; ! = a repeat was not active. Most compounds without a hit are left out; they make up all but 3.6% or so of the library. Rule as the data show it, unless noted: active = activation above about 30%; inactive = the rest.

SMILES	TRHR ag	D1 potentiator	D1 agonist	LDHA inh	D1 antagonist	TRHR enhancer
O=C(NC1CCN(Cc2ccccc2)CC1)c1ccccc1OCc1ccccc1Cl	-	-	-	-	-38	-
CC1CCN(CCCNC(=O)c2cc(Sc3ccc(F)cc3)nc3ccccc23)CC1	-	-	44	-	-	-
CCC1CN(C(=O)NCc2ccc(F)cc2)c2cc(Cl)ccc2O1 (stereo unspecified)	-	-	-	-	-	-
O=C(NNc1c([N+](=O)[O-])cc(C(F)(F)F)cc1[N+](=O)[O-])c1ccco1	-	-	-	-	-35.9	-
C[C@@H](C(=O)Nc1ccc2ccccc2c1)[C@@H]1C[C@@]1(C)[C@@H](NC(=O)c1cnccn1)c1ccccc1	-	-	-	-	-30	-
NC(=O)CSc1ccc2c(c1)OCCO2	.	.	.	-	.	.
COc1ccc(-c2cc3ccc(OCC(=O)OC(C)(C)C)cc3oc2=O)cc1	.	.	.	-	.	.
Cc1ccc(C(=O)O)cc1NC(=O)c1cccc(C(=O)Nc2cc(C(=O)O)ccc2C)c1	.	.	.	-	.	.
CCOC(=O)[C@H]1[C@H]2COc3ccc(C)cc3[C@@H]2N2C(=O)c3cc(F)ccc3NC(=O)[C@@]12C	-	-	-	-	-	-
Cn1c(-c2cccc(Br)c2)cnc1NCc1ccccc1O	-	-	-	-	-35	-
Cc1cc(C)cc(Nc2cc(C)nc3nc(-c4ccco4)nn23)c1	-	-	-	-	-39	-
COc1ccc(NC(=O)CO/N=C2/CCCc3nonc32)c(OC)c1	-	-	-	-	-32	-
CSc1ccc(S(=O)(=O)NC(C)c2ccccc2)cc1 (stereo unspecified)	-	-	-	-	-	-
Cc1cc2nc(C)c(=O)n(C)c2cc1C	-	-	-	-	-38	-
COc1ccccc1OS(=O)(=O)c1ccc(NC(C)=O)cc1	-	-	-	-	-	-
O=C(CCn1ccc2cc(S(=O)(=O)N3CCCC3)ccc21)NCc1ccccc1	-	-	-	-	-	-
COc1ccc(NC(=O)NCCCN2CCc3ccccc3C2)cc1	-	-	-	-	-	-
N#CN/C(=N\S(=O)(=O)c1ccccc1)c1ccccc1	-	-	-	-	-	37
CC(C)Cc1nnc(NC(=O)Nc2ccc(Cl)cc2)s1	.	.	.	-	.	.
Nc1cc(S(=O)(=O)N2CCCCC2)ccc1N1CCCCC1	-	-	-	-	-	-
CCN(CC)S(=O)(=O)c1cc(C(=O)OCC(=O)Nc2cccc(S(=O)(=O)N(C)C)c2)ccc1F	-	-	-	-	-40	-
O=C(/C=C/c1cccc(C(F)(F)F)c1)c1ccc(N2CCCC2=O)cc1	.	.	.	-	.	.
O=C(CCN1CCCCC1)NNC(=S)NC(=O)c1ccc(Br)cc1	-	-	-	-	-36.1	-
CC1CCCN(C(=O)COC(=O)/C=C/c2ccc(C(F)(F)F)cc2)C1 (stereo unspecified)	-	-	-	-	-46.6	-
CCc1sc(C(=O)Nc2ncccc2C)cc1C	-	-	-	-	-	30
SMILES	TRHR ag	D1 potentiator	D1 agonist	LDHA inh	D1 antagonist	TRHR enhancer
COc1ccccc1N1CCN(CCCCNC(=O)c2ccc3ccccc3c2)CC1	-	-	-	-	-54	-
Cc1cc(C)c(C(=O)c2sc(Nc3cccc(F)c3)nc2N)cc1C	.	.	.	-	.	.
COc1ccc(OC)c(C(c2nnnn2Cc2ccccc2)N2CCC(C(N)=O)CC2)c1 (stereo unspecified)	-	-	-	-	-45	-
O=C(Cc1coc2cc3c(cc12)CCC3)NC1CCCCCCC1	-	-	-	-	-50.9	-
CCOc1ccccc1N1CC(c2nc3ccccc3n2CCCCOc2ccccc2)CC1=O (stereo unspecified)	-	-	31	-	-	-
c1ccc2c(c1)OCCOCCOCCOCCOc1ccccc1OCCOCCOCCO2	-	-	-	-	-32	-
COc1ccccc1NC(=O)CSc1nnc(-c2ccc(C)cc2)o1	-	-	-	-	-82.3	-
Cc1ccc(S(=O)(=O)N2CCNC(=O)C2)c2cccnc12	.	.	.	-	.	.
CN1N=C(C(=O)Nc2ccc3c(c2)CCC3)CCC1=O	-	-	-	-	-32	-
CCCCN(CC)C(=O)C1CCC(CNS(=O)(=O)c2cccc3nsnc23)CC1 (stereo unspecified)	-	-	-	-	-30.6!	-
O=C(NCc1ccc(F)cc1)c1nc(Cc2c[nH]c3ccccc23)no1	.	.	.	-	.	.
O=C(CCCCCn1c(=S)[nH]c2ccc(N3CCOCC3)cc2c1=O)NC1CCN(Cc2ccccc2)CC1	-	-	-	-	-32	-
COc1ccc(-c2c(C)c3cc(OS(=O)(=O)c4ccc(C)cc4)ccc3oc2=O)cc1OC	.	.	.	-	.	.
O=C(COc1ccc(F)cc1)NNC(=O)c1cc2ccccc2oc1=O	-	-	-	-	-30	-
O=C(OCCN=C1NS(=O)(=O)c2ccccc21)c1ccccc1	-	-	-	-	-	-
O=C(CNC(=O)c1ccccc1)OC1CCCCC1	-	-	-	-	-	32.9
Cc1ccc(C(=O)/C=C/c2ccc3oc4ccccc4c3c2)cc1	.	.	.	-	.	.
Cc1oc2cc(O)ccc2c(=O)c1Oc1ccc2ccccc2c1	-	-	-	-	-37	-
COc1ccc(-c2cnc(N)n2CC2CCCO2)cc1 (stereo unspecified)	-	-	-	-	-	-
Cc1ccc(-c2cn3cccc(C)c3n2)cc1	-	-	-	-	-	-
COc1ccc(-c2cc(C(F)(F)F)nc(S(=O)(=O)CCC(=O)Nc3ccc(Cl)cc3)n2)cc1	.	.	.	-	.	.
CCOC(=O)c1ccc(NC(=O)CN2CCN(C(=O)c3ccco3)CC2)cc1	-	-	-	-	-	-
CCCNC(=O)c1ccc2c(=O)c(O)c(-c3ccsc3)[nH]c2c1	-	-	-	-	-	-
c1ccc(-c2nc(N3CCCC3)c3ccccc3n2)nc1	.	.	.	-	.	.
CC(C)C(=O)NNC(=O)CN1CCN(c2nc(-c3ccccc3)cs2)CC1	-	-	-	-	-	-
Cc1ccc(NC(=O)C(C)N2C(=O)c3ccccc3C2=O)cc1S(=O)(=O)N1CCOCC1 (stereo unspecified)	-	-	-	-	-42	-
CCn1cc(C2N3CC4(C)CN2CC(C)(C3)C4=O)c2ccccc21 (stereo unspecified)	-	.	-	-	-76	-
O=C(CCCCn1c(=O)c2ccccc2n(CC(=O)Nc2ccc(F)cc2F)c1=O)NCCc1ccccc1	-	-	-	-	-38.3	-
CC(C)NC(=O)CN1CCN(C(=O)c2cc3cc(Br)ccc3[nH]2)CC1	.	.	.	-	.	.
O=C(Nc1sc2c(c1C(=O)O)CCCC2)c1cccs1	-	-	-	-	-	-
